E coli growth-1: counter-screen for AddAB inhibitors: E. coli growth inhibition; E. coli V3065 growth, OD600 absorbance, 18 h; inhibition, % at 11.9 µM; 0.27% of 330,000 active;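 active means inhibition above the campaign's mean inhibition across all tested compounds plus 3 SD, cut at about 9.9% in these data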;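 further: uninfected addAB+ strain grown without phage in ampicillin broth; 0% = DMSO wells and 100% = ciprofloxacin 0.95 µg/ml wells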
E coli growth-2: inhibitors of Escherichia coli growth | 0.21% of 330,000 active | AID 1053175 | OD600 absorbance (no concentration beside the values) | OD600, 23 h; active compounds read low;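 active means OD600 absorbance below the run mean of sample wells minus 3.6 SD, in any replicate, cut at about 0.56 in these data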
AddAB inh: less growth of phage-infected E. coli with AddAB. E. coli expressing H. pylori AddAB, absorbance growth. 0.29% of 330,000 active. inhibition, % at 11.9 µM. AID 435030; in the data active means inhibition above about 12%;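 further: 0% = vehicle wells of infected cells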
phage Ecoli inh: E. coli growth loss with phage present; inhibition, % at 11.9 µM; 0.26% of 360,000 active; growth absorbance; in the data active means inhibition above about 11%
Tat transport: inhibitors of E. coli Tat protein transport; E. coli MC4100 TorA-mCherry Tat export, fluorescence; inhibition, % at 10 µM; 0.036% of 340,000 active;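 active means mean replicate inhibition at least 50% and at least half of replicates individually reaching 50%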;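 further: exported cargo escapes ClpAP degradation while cytoplasmic cargo is degraded and loses fluorescence; 0% = median of neutral control wells and 100% = median of NaSCN control wells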
RecBCD conf: confirmation: growth loss of phage-infected RecBCD+ E. coli (RecBCD inhibitor screen); shares compounds with phage Ecoli inh; E. coli V66 + T4 2- phage, growth OD; inhibition, % at 11.9 µM; 45% of 890 active; AID 651982;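 active means mean inhibition over triplicates exceeding the hit threshold derived in the original primary screen, cut at about 11% in these data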
Ecoli viability: counter-screen for RecBCD inhibitors: inhibitors of bacterial viability; shares compounds with phage Ecoli inh; E. coli viability, absorbance (OD) growth; inhibition, % at 11.9 µM; 29% of 890 active; in the data active means inhibition above about 20%;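 further: E. coli strain V66 grown with compound alone and no phage infection; 0% = bacteria with DMSO vehicle only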
AddAB counter: growth loss of phage-infected AddAB E. coli, RecBCD counter-screen; shares compounds with phage Ecoli inh; E. coli expressing H. pylori AddAB + T4 phage, OD growth; gene 2 mutant T4, recBCD-deleted host; inhibition, % at 11.9 µM; 45% of 890 active;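 active means mean inhibition above the solvent-only control wells' mean plus 3 SD, cut at about 22% in these data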;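 further: higher means less bacterial growth from phage killing when AddAB is blocked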
An asterisk follows results filed as active; x = no result given; ! = not confirmed by another sample. Rows were chosen to be rich in hits. Some 0.51% of all compounds tested hit in one or more screens of this group.

SMILES | E coli growth-1 | E coli growth-2 | AddAB inh | phage Ecoli inh | Tat transport | RecBCD conf | Ecoli viability | AddAB counter
O=c1[nH]cnc2c1ncn2C1CCC(CO)O1 (configuration not stated) | x | x | x | 87* | x | 74* | 90* | 98*
O=C(Nc1cccc(F)c1)Nc1cccc(Cl)c1 | 10 | 0.41* | 8 | 14* | 0 | 13* | 13 | 8
COc1ccc(-[n+]2c(C)cc(/C=C3\Sc4ccccc4N3C)cc2C)cc1 | 26* | 0.35* | 27* | 22* | 67* | 20* | 17 | 48*
COC(CC(O)C(C)C(O)COCc1ccccc1)OC (configuration not stated) | x | 0.68 | x | x | x | x | x | x
COc1ccc2c(c1)OCC1C2N2C(=O)CN(Cc3ccc(F)cc3)C(=O)[C@@]2(C)C1c1ccccc1 (some centres not stated) | x | 0.69 | x | x | x | x | x | x
Cc1ccc(C=NNc2cn[nH]c(=O)n2)o1 | x | 0.69 | x | x | x | x | x | x
Cc1cccc(Nc2nnc(SCc3cn4ccsc4n3)s2)c1 | 0 | 0.64 | 5 | 17* | -7 | 9 | 11 | 16
CCC1=C(OC(=O)N(CC)CC)N2C(=O)OC(=NCc3ccccc3)[C@]2(C)C2C1=CCC1C(=O)N(c3ccccc3)C(=O)C12 (some centres not stated) | x | 0.72 | x | x | x | x | x | x
CCC(C)C1CNC(=S)N1CCC12CC3CC(CC(C3)C1)C2 (configuration not stated) | x | 0.66 | x | x | x | x | x | x
O=C(NC1CCS(=O)(=O)C1)C(=Cc1ccco1)NC(=O)c1ccccc1 (configuration not stated) | x | 0.71 | x | x | x | x | x | x
CCOc1ccc(/C=C/C(=O)c2cc(Br)ccc(=O)c2O)cc1 | 9 | 0.69 | 13* | 16* | 1 | 7 | 10 | 3
CCCCn1c(CNC(=O)Cc2ccccc2)nc2ccccc21 | -1 | 0.7 | 0 | 100* | -3 | -3 | -3 | 3
Oc1ccc(/C=N/NC(=S)Nc2cccnc2)c(O)c1O | x | x | x | 15* | 2 | 11* | 12 | 32*
Cc1ccc(S(=O)(=O)NN=Cc2ccc(C)o2)cc1 | x | 0.69 | x | x | x | x | x | x
CC(=CC(=O)O)CC[C@@]1(C)C(C)CC[C@@]2(C)C(C)=CCCC12 (some centres not stated) | x | 0.69 | x | x | x | x | x | x
Cc1ccc(C(=O)Cn2c(=N)n(N)c3ccccc32)cc1 | 0 | 0.69 | 3 | 82* | -4 | 0 | 0 | -4
CSc1ccc(C=CC(=O)c2ccc(NC(C)=O)cc2)cc1 | x | 0.69 | x | x | x | x | x | x
CC(C)NC(=O)N(C)CC1Oc2c(NC(=O)C3CCCCC3)cccc2C(=O)N(C(C)CO)CC1C (configuration not stated) | x | 0.66 | x | x | x | x | x | x
Cc1ccc(N(C)C)cc1 | x | x | x | 2 | x | x | x | x
Fc1ccc(CN2CCC3C=CCc4cccc(c43)C2)cc1 (configuration not stated) | x | 0.61 | x | x | x | x | x | x
COc1cc2cccc(OC)c(=O)c2c(OC)c1OC | 4 | 0.74 | 4 | 1 | -4 | x | x | x
COc1ccc(C2C=CCN(S(=O)(=O)C=Cc3ccccc3)C(C)C(=O)N2Cc2ccc(F)cc2)cc1 (configuration not stated) | x | 0.7 | x | x | x | x | x | x
O=C(CN1CCOCC1)NN=Cc1ccc([N+](=O)[O-])o1 | x | x | x | 17* | x | 10 | 9 | 54*
CCCC[n+]1ccn(-c2nc3ccccc3nc2[N-]S(=O)(=O)c2cccs2)c1 | 0 | 0.67 | -1 | 97* | -2 | 2 | 2 | -2
CN1CCN(C(=O)C2=C[C@@H](c3ccccc3)C[C@@H](OCc3ccc(CO)cc3)O2)CC1 | -2 | x | 0 | 1 | -11 | x | x | x
SMILES | E coli growth-1 | E coli growth-2 | AddAB inh | phage Ecoli inh | Tat transport | RecBCD conf | Ecoli viability | AddAB counter
CCn1cc(C(=O)O)c(=O)c2cc(F)c(N3CCNCC3)nc21 | x | 0.059* | x | 102* | 62* | 102* | 103* | 102*
COc1ccc(C(=O)N2CC3(CC(c4cccc(NC(=O)COc5ccc(Cl)cc5)c4)=NO3)CC2C(N)=O)cc1 (configuration not stated) | x | 0.69 | x | x | x | x | x | x
O=S(=O)(c1ccc(Cl)nc1)N1CCc2ccccc21 | 1 | 0.64 | -2 | 95* | 0 | -1 | 0 | -2
Cc1ccc(C(=O)CC(=O)COc2ccc(Cl)cc2C)cc1 | -4 | 0.64 | -4 | 12* | 0 | 7 | 9 | 5
S=C(NCc1ccccn1)NN=Cc1ccccn1 | x | x | x | 18* | 0 | 14* | 16 | 16
COc1ccc(N(CC(=O)Nc2cccc(C)c2C)S(=O)(=O)c2c(C)[nH]c(=O)[nH]c2=O)cc1 | 0 | 0.69 | 1 | 100* | 6 | -5 | -4 | -3
c1ccc(-c2nnc(-c3ccccn3)nn2)nc1 | 5 | 0.67 | 4 | 1 | 1 | x | x | x
COc1ccccc1NS(=O)(=O)c1cccc(C(=O)NN=Cc2ccc([N+](=O)[O-])o2)c1 | x | 0.63 | x | x | x | x | x | x
Cc1ccc(NC(=O)NNC(=O)c2cc3ccccc3cc2O)c(C)c1 | 10* | 0.7 | 11 | 12* | 2 | 7 | 8 | 7
CCc1ccc(/C=C/C(=O)c2cc(Br)ccc(=O)c2O)cc1 | 3 | 0.69 | 3 | 14* | -5 | 10 | 12 | -1
CC(CCc1ccco1)NC(=O)Cn1ncc2c(=O)oc3ccccc3c21 (configuration not stated) | -2 | 0.67 | 4 | 99* | 0 | -4 | -4 | -4
CCCCC1CNC(=O)C(=O)N1CC(C)(C)C (configuration not stated) | x | 0.64 | x | x | x | x | x | x
CN(C)c1ccc(NC(=O)Cn2cc3c(n2)CCCC3)cc1 | -3 | 0.77 | 0 | 13* | 8 | 0 | -1 | 4
O=S(=O)(Nc1ncccn1)c1ccc(NC(=S)Nc2ccccc2Cl)cc1 | 3 | x | 7 | 11* | -10 | 0 | -2 | 6
Cc1cc(NC(=O)Cn2c(C)nc3ccccc3c2=O)ccc1Br | 19* | 0.76 | 20* | 13* | 4 | 12* | 17 | 17
C=CCn1cc(C(=O)N2CCN(C)CC2)c(=O)c2cc(S(=O)(=O)N3CCCC3)ccc21 | -1 | 0.76 | 3 | 22* | -2 | -2 | -2 | -2
Cc1cc(C(=O)N2C(C)CCCC2C)no1 (configuration not stated) | -1 | 0.66 | 0 | 2 | 7 | x | x | x
O=S(=O)(Nc1ncccn1)c1ccc(NC(=S)Nc2ccc(Cl)cc2)cc1 | 6 | x | 7 | 11* | 22 | 4 | 3 | 5
OC(c1cccc(F)c1)c1ncc(-c2ccc3ccccc3c2)[nH]1 (configuration not stated) | x | x | x | 2 | x | x | x | x
CC(=O)OCC1OC(ON=CC(C)C(OCc2ccccc2)C(C)C)C(OC(C)=O)C(OC(C)=O)C1OC(C)=O (configuration not stated) | x | 0.63 | x | x | x | x | x | x

Compound activity: PubChem, several laboratories
